A short description of test [1]: small molecules captured by biotinylated probe aFSTL3 – biochemical, small-molecule microarray, fluorescence 635/667, stem cell growth factor project, primary screen (AID 1064).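 Also: measures binding of the biotinylated anti-FSTL3 antibody to printed compounds.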 The note with it: higher = more signal.
Test [2] in a line: binders from COS7 lysate, DM2A8 probe, primary screen, torsin A project, cell lysate, small-molecule microarray, fluorescence 635/667 (AID 1065). The settings on record: higher = more signal, COS7 lysate expressing mutant human TOR1A.
Test [3] in a line: small molecules captured by biotinylated probe aFGF2 – biochemical, small-molecule microarray, fluorescence 635/667, stem cell growth factor project, primary screen (AID 1067).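 Also: measures binding of biotinylated aFGF2 protein to printed compounds on slides; z-score merges feature fluorescence and signal-to-noise across triplicate slides.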 The note with it: higher = more signal.
The nature of test [4]: small molecules captured by biotinylated probe aFGF10 – biochemical, small-molecule microarray, fluorescence 635/667, stem cell growth factor project, primary screen (AID 1071).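 Also: score merges 667 nm spot intensity and signal to noise from triplicate slides.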 The note with it: higher = more signal.
For test [5], the target named is Neurogenic locus notch homolog protein 2 (Homo sapiens) (UniProt Q04721). The test is described as follows: small molecules binding Notch2 protein – biochemical, small-molecule microarray, 635 nm fluorescence, stem cell growth factors, primary screen (AID 1073). The settings on record: higher = more signal.
For test [6], the target named is Pro-neuregulin-1, membrane-bound isoform (Homo sapiens) (UniProt Q02297). Kind of test: small molecules binding neuregulin-1 protein – biochemical, small-molecule microarray, fluorescence 635/667, psychiatric disease protein project, primary screen (AID 1075).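 Also: score combines 667 nm spot fluorescence with signal to noise.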 The settings on record: NRG1 binding, 635 nm fluorescence, higher = more signal.
For test [7], the system named is Neuregulin-1 EGF-like domain. The test is described as follows: small molecules binding NRG1 EGF domain – biochemical, small-molecule microarray, 635 nm fluorescence, primary screen (AID 1081).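 Also: binding of the protein to compounds printed on small-molecule microarray slides.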 The settings on record: higher = more signal.
Test [8] is described as follows: FRG1 expression reporter modulators in myotubes – cell-based, C2C12 myotubes, firefly/Renilla luciferase, luminescence, FRG1 inhibition for FSHD, primary screen (AID 1084). The note with it: FRG1 promoter luciferase, higher = more signal, called active from +8 up or from −8 down.
Test [9] is described as follows: small molecules captured by biotinylated probe aFST – biochemical, small-molecule microarray, fluorescence 635/667, stem cell growth factor project, primary screen (AID 1086).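 Also: score merges 667 nm fluorescence with signal-to-noise of each printed compound spot.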 The settings on record: higher = more signal.
Test [10] can be described thus: binders of probe aHhip on microarray, primary screen, stem cell growth factor project, biochemical, small-molecule microarray, fluorescence 635/667 (AID 1087).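 Also: score merges spot fluorescence at 667nm with spot signal to noise ratio.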 The settings on record: higher = more signal.
In test [11] the test system is PRMT1 (protein arginine N-methyltransferase 1). Kind of test: small molecules binding arginine methyltransferase PRMT1 – biochemical, small-molecule microarray, 635 nm fluorescence, primary screen (AID 1088).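 Also: binding of Prmt1 protein to compounds spotted on small-molecule microarray slides.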 The settings on record: higher = more signal.
The nature of test [12]: growth effects on S. cerevisiae YJM789 – YJM789 clinical isolate, OD600, 24 h, basal, primary screen (AID 1089).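 Also: growth of clinical yeast isolate S. cerevisiae YJM 789 seeded 1000 cells per well; test concentration not given here.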 The settings on record: higher = more signal, called active from +8 up or from −8 down.
Test [13] can be described thus: S. pombe growth modifiers, basal conditions – strain 972, OD600, 24 h, no modulator, primary screen (AID 1090).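 Also: basal condition with compound alone and no growth modifier present; test concentration not given here.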 The note with it: S. pombe 972 growth, higher = more signal, called active from +8 up or from −8 down.
The nature of test [14]: budding yeast growth modifiers under rapamycin – strain BY4716, OD600, 96 h, primary screen (AID 1091). Also: test concentration not given here. The note with it: S. cerevisiae BY4716 + rapamycin, higher = more signal, called active from +8 up or from −8 down.
Test [15] concerns the target Torsin-1A-interacting protein 2 (Homo sapiens) (UniProt Q8NFQ8). The test is described as follows: small molecules binding lysate-expressed LULL1 – cell lysate, human LULL1 lysate, 635/667 nm fluorescence, primary screen (AID 1092).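 Also: probe is lysate of COS7 cells overexpressing human LULL1; score merges per-feature 667 nm fluorescence with signal-to-noise.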 The settings on record: small-molecule microarray, hLULL1 lysate binding, 635 nm fluorescence; higher = more signal.
The nature of test [16]: optical density change of DRC41 E. coli – strain DRC41, OD650, 24 h, E. coli filamentation project, primary screen (AID 1093).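 Also: MC1000 strain lacking acrAB efflux and sulA so SOS filamentation is blocked; test concentration not given here.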 The note with it: E. coli DRC41 growth, higher = more signal, called active from +8 up or from −8 down.
The nature of test [17]: probe aLefty2 binding to arrayed compounds – biochemical, biotinylated probe, 635/667 nm fluorescence, primary screen (AID 1094).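 Also: score merges spot fluorescence near 667 nm with spot signal-to-noise ratio.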 The note with it: small-molecule microarray, higher = more signal.
Test [18] relates to Noggin (protein binding on small-molecule microarray). Kind of test: small molecules binding Noggin protein – biochemical, 635/667 nm fluorescence, primary screen (AID 1095).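 Also: score merges 667 nm feature fluorescence with signal to noise over triplicate slides.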 The settings on record: 635 nm fluorescence, higher = more signal.
Test [19] addresses Neurogenic locus notch homolog protein 3 (Homo sapiens) (UniProt Q9UM47). The test is described as follows: small molecules binding NOTCH3 protein – biochemical, 635/667 nm fluorescence, primary screen (AID 1096). The note with it: small-molecule microarray, 635 nm fluorescence, higher = more signal.
Test [20] can be described thus: probe aEGFR binding to arrayed compounds – biochemical, biotinylated probe, 635/667 nm fluorescence, primary screen (AID 1097).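 Also: probe is a biotinylated anti-EGFR antibody binding compounds printed on slides; score combines fluorescence near 667 nm and signal to noise of each spot.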 The settings on record: small-molecule microarray, higher = more signal.

Active and inactive are the calls of the source.

Neurogenic locus notch homolog protein 2 (Homo sapiens), sequence (Q04721 whole entry, looked up, canonical isoform): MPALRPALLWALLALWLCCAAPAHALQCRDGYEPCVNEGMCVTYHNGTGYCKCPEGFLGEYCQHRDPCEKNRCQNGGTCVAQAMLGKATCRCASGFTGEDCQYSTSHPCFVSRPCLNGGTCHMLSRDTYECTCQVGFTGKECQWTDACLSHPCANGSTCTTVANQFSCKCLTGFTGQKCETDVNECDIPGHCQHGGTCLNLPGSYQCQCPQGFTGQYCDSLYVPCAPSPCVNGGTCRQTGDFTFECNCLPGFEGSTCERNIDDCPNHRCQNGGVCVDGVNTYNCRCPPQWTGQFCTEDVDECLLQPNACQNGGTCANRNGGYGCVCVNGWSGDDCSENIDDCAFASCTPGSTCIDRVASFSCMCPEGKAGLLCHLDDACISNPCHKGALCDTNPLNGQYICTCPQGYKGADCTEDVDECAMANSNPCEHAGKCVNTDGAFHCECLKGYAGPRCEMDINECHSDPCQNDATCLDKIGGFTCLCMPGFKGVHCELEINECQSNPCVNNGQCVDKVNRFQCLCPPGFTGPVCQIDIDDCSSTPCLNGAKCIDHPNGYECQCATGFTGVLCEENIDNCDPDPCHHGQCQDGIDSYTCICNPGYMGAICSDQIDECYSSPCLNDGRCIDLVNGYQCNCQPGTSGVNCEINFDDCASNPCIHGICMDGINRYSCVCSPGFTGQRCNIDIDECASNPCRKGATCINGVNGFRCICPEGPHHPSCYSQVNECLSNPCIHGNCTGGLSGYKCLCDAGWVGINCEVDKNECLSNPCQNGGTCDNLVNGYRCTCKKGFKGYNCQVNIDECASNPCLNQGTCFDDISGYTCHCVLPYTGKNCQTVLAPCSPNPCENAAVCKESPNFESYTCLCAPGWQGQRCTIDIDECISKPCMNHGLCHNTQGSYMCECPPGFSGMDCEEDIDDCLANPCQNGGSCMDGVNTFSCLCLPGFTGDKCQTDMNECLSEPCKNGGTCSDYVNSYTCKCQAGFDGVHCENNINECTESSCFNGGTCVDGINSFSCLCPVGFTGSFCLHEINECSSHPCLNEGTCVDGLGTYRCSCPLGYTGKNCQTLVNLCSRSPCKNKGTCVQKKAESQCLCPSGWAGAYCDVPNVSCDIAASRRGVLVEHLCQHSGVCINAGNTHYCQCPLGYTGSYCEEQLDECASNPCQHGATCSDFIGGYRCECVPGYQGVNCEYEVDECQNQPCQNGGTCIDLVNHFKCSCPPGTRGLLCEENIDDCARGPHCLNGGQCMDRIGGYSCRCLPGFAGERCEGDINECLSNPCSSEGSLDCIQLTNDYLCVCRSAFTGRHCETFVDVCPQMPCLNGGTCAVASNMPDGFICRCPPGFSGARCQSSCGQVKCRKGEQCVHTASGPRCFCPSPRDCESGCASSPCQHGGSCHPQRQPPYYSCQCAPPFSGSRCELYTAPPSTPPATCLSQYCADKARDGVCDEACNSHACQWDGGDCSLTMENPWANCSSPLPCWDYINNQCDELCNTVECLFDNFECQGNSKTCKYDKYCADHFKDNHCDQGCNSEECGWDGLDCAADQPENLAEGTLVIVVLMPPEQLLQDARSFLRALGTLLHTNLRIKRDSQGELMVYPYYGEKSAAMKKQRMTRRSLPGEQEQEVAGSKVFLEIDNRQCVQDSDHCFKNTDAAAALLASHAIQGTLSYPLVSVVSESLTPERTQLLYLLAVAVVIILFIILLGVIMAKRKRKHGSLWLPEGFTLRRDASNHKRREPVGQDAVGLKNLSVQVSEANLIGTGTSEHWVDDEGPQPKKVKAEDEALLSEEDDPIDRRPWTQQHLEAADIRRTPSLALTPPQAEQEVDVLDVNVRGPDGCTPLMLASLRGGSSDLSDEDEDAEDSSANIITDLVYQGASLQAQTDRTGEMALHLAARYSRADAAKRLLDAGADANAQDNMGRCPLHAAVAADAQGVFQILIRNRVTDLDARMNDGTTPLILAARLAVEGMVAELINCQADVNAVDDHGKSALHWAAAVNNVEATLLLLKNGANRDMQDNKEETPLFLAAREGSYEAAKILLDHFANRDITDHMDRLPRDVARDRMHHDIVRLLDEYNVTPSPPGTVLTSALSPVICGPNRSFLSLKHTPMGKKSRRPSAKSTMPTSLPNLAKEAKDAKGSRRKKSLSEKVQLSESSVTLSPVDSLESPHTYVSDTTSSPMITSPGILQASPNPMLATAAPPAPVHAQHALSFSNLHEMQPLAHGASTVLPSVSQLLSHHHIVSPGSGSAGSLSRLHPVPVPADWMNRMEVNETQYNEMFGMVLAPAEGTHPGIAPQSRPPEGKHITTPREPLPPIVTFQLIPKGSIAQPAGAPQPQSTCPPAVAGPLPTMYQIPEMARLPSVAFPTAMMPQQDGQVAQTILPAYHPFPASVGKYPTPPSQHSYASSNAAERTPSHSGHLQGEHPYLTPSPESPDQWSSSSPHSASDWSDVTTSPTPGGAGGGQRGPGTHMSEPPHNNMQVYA
Torsin-1A-interacting protein 2 (Homo sapiens), sequence (Q8NFQ8 whole entry, looked up): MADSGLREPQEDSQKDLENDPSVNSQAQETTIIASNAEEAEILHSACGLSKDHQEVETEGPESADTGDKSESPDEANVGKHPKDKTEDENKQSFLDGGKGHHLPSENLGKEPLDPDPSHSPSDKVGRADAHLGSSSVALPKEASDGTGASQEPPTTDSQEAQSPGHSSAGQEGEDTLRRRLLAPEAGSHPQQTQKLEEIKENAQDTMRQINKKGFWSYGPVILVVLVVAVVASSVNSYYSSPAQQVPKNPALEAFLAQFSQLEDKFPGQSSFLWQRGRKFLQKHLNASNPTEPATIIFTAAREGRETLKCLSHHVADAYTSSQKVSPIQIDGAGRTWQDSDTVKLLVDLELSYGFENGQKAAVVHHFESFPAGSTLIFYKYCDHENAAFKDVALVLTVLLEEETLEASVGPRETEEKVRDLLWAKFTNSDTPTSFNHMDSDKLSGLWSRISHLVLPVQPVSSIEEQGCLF
Pro-neuregulin-1, membrane-bound isoform (Homo sapiens), sequence (Q02297 whole entry, looked up, the tested form may be a part, canonical isoform): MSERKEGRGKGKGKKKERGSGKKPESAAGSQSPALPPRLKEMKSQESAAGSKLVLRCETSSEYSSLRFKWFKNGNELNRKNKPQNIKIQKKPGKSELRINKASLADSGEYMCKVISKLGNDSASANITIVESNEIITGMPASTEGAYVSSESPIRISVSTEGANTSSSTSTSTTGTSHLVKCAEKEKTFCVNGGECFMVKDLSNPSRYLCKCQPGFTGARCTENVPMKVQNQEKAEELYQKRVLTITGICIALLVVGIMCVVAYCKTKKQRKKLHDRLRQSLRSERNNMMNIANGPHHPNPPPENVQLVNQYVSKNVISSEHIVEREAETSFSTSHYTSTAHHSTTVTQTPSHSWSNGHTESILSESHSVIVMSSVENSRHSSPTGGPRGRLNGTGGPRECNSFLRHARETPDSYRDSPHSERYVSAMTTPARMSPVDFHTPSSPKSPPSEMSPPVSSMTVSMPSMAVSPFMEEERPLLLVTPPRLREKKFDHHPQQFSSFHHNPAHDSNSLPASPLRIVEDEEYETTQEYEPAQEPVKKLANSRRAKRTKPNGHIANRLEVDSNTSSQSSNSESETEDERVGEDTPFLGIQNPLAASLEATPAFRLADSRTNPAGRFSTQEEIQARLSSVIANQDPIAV

For the compound `CCOC(=O)CCN1C(=O)[C@H]2[C@H]3[C@H](O)[C@H](O)CC(=NNC(=O)OCc4ccccc4)[C@@H]3CC[C@H]2C1=O`, the composite z-score is -0.326 in test [1]; 0.695 in [2]; -0.158 in test [3]; 0.504 in test [4]; 0.88 in [5]; 0.716 in [6]. The composite z-score in test [7] was 0.971; in [9], 0.111; in test [10], -0.189; in test [11], 1.05; in [15], 0.967; in [17], -0.23. Also, the values for the composite z-score in [18], in test [19] and in [20] were 0.713, 1.01 and -0.0688, respectively. Also, the z-score was -0.518 (inactive) in test [8]; -0.662 (inactive) in test [12]; 0.279 (inactive) in [13]; -0.598 (inactive) in test [14]; 0.826 (inactive) in test [16].

For `COc1ccc(COC(=O)NN=C2C[C@@H](O)[C@@H](O)[C@@H]3[C@@H]4C(=O)N(c5ccc(F)cc5F)C(=O)[C@@H]4CC[C@H]23)cc1`, the composite z-score in test [1] was 1.64; in test [2] it was -0.398; in test [3], -0.128; in test [4] it was -0.088; in [5] it was -0.412; in [6], 0.461. Also, the composite z-score in test [7] was 0.179; in [9] it was 1.28; in test [10] it was -0.0645; in [11], 0.0093; in [15], 0.142; in [17], 0.469. The composite z-score in test [18] was -0.186; in test [19], -0.425; in [20] it was -0.171. Further, the z-score in [8] is 0.398 (inactive); in test [12], 0.201 (inactive); in test [13] it was -4.12 (inactive); in test [14], -0.971 (inactive); in test [16], 0.0412 (inactive).

Turning to `CC(C)CON=C1C[C@@H](O)[C@@H](O)[C@@H]2[C@@H]3C(=O)N(C4CCCCC4)C(=O)[C@@H]3CC[C@H]12`, the composite z-score in test [1] was -0.475; in test [2], 0.6; in test [3], -0.0383; in test [4] it was 0.848; in test [5] it was 1.14; in [6] it was 0.936. The composite z-score in test [7] is 0.743; in test [9] it was 0.272; in test [10], -0.169; in [11], 1.42; in test [15], 1.1; in [17] it was -0.0396. Further, the results for the composite z-score in test [18], in test [19] and in test [20] were 0.683, 1.13 and -0.0817, respectively. The z-score in test [8] is -0.276 (inactive); in test [12], 0.0058 (inactive); in test [13], 0.303 (inactive); in test [14] it was -0.393 (inactive); in test [16] it was 0.411 (inactive).

For the compound `CO[C@@H]1C=CCC(=O)N2CCC[C@H]2C(=O)OC[C@@H](C)C(=O)OC[C@H]1C`, the composite z-score in [1] is -0.605; in test [2], 1.7; in test [3], -0.159; in test [4] it was 0.492; in [5], 0.156; in test [6], -0.582. Besides, the composite z-score is 0.477 in [7]; 0.274 in [9]; 0.238 in [10]; 0.865 in [11]; -0.334 in test [15]; -0.143 in test [17]. The composite z-score was 1.56 in [18], -0.0741 in test [19] and -0.0444 in [20]. Further, the z-score was -1.15 (inactive) in [8]; -0.0313 (inactive) in [12]; -1.32 (inactive) in test [13]; -0.918 (inactive) in test [14]; 0.872 (inactive) in test [16].

On to `COC(=O)NCC=Cc1nc(CCCO)co1`, for which the composite z-score in test [1] is -0.596; in test [2], 0.273; in [3], -0.0174; in [4], 0.525; in test [5] it was 0.623; in test [6], 0.177. Moreover, the composite z-score in test [7] is 0.414; in test [9], 0.0512; in [10] it was -0.287; in test [11], -0.227; in test [15], 0.39; in test [17], -0.0139. Further, the composite z-score in [18] stood at 0.501; in test [19], 0.903; in [20], 0.0678. In addition, the z-score in test [8] was -0.435 (inactive); in [12] it was 0.084 (inactive); in [13] it was 0.211 (inactive); in test [14] it was 0.214 (inactive); in [16], 0.423 (inactive).

`C=CC[C@@H]1C=C[C@H](ON=C(C)CCC(=O)OC[C@H]2O[C@H](c3ccccc3)C=C[C@@H]2Oc2ccc(OC)cc2)[C@@H](CO)O1`: the composite z-score was -0.409 in test [1]; -0.324 in test [2]; -0.163 in test [3]; 0.13 in [4]; -1.06 in [5]; 0.372 in test [6]. In addition, the composite z-score in [7] was 0.215; in test [9], -0.303; in [10], -0.147; in [11], 0.12; in test [15] it was -0.177; in [17], -0.209. For the same compound, the composite z-score in test [18] is 0.185; in test [19], -1.3; in [20], -0.172. The z-score was 0.403 (inactive) in test [8]; 0.0343 (inactive) in [12]; -0.212 (inactive) in test [13]; 0.261 (inactive) in test [14]; 0.358 (inactive) in test [16].

The values are drawn from PubChem BioAssay.
